An excerpt weighted towards active compounds, which were near 21% of everything screened.
DRD3 antagonist = blocks the human D3 dopamine receptor. P35462. D3R cells, DiscoveRx beta-arrestin luminescence, antagonist mode; active compounds read low. max response, negative = inhibition, %. hit rate 2.5% among 360,000; in the data active = max response below about -50%; inconclusive = no clear call, values can overlap the other calls; note: % is set by controls: 0 for no effect and ±100 for the full control effect
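Cells expressing the human receptor were seeded at 1500 cells/well, incubated overnight at 37 degrees C in 5% CO2, then exposed to library compounds with dopamine controls for 90 minutes at 37 degrees C before luminescent detection.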
DT40 TDP1 CPT = DT40-hTDP1 cell growth loss with CPT; Potency, µM (highest dose often 46.2 µM), inactives show at the top dose activity change, negative = growth inhibition, usual class: inhibitors; chicken DT40 Tdp1-/-;hTDP1 cells + 20 nM CPT, ATP luminescence, 48 h; AID 686979; hit rate 12% among 420,000; note: potency is the fitted concentration of half-maximal effect; % is set by controls: 0 for no effect and ±100 for the full control effect; nearly all actives have a fitted effect of over 55% in size
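Chicken DT40 Tdp1-/- cells complemented with human TDP1, 400 cells/well, exposed to compounds plus 20 nM camptothecin for at least 48 h at 37 C; viability read as ATP content by CellTiter-Glo luminescence.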
IL1B secr inh = inflammasome signaling inhibition, IL-1 beta readout. AID 743279. THP-1 LPS/ATP IL-1B secretion, AlphaLISA, 16 h; active compounds read low. hit rate 4.7% among 360,000. activity change, % at 57.5 µM; in the data active = activity change below about -50%; inconclusive = mostly about -30% to -49%; note: % is set by controls: 0 for no effect and ±100 for the full control effect
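THP-1 cells pretreated 1 hr with compounds (up to 57.5 uM final), then stimulated with LPS (250 ng/mL final) plus ATP (1.25 mM final); secreted IL-1B measured by AlphaLISA after 16 hr, decreased signal indicating inhibition.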
ClpP mod = qHTS Assay for Activators of ClpP | purified B. subtilis ClpP, FRET peptide cleavage, 20 min | Potency, µM (titrated, usually from 57.5 µM), for the others: at the top dose activity change, negative = active | hit rate 1.9% among 340,000 | AID 651965, 2013; active = well fitted falling curve with a large enough effect; inconclusive = small, poorly fitted or top-dose-only effect; inactive = no such curve, though single readings can be large or run the other way; note: potency is the fitted concentration of half-maximal effect; the source files actives as falling curves though it sought activators and does not explain the sign; nearly all actives have a fitted effect of over 65% in size
Target sequence (P80244 whole entry, looked up): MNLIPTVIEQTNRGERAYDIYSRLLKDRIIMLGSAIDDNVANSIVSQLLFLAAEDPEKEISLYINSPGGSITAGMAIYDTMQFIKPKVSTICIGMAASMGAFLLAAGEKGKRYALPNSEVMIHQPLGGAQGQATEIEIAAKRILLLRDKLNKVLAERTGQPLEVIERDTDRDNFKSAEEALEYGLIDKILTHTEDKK
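Buffer: 100 mM Tris/HCl pH8, 100 mM KCl, 0.05% low protease BSA, 2.5% glycerol, 0.01% Tween-20. ClpP 10 microg/mL final; 20 min RT; delta FRET normalized to ADEP and DMSO controls.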
D3 ag = D3 dopamine receptor (human) agonism; hit rate 0.58% among 410,000; AID 652048; max activation, %; D3R DiscoveRx beta-arrestin cells, luminescence, 90 min; in the data active = max activation above about 30%; note: 0% is about no effect
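Agonist mode: compounds and dopamine controls were applied to plated cells for 90 min at 37 degrees C after an overnight attachment at 1500 cells/well. Luminescent read-out followed 30 - 60 minutes at room temperature with DiscoveRx detection reagent.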
TDP1 cell noCPT = qHTS for Inhibitors of human tyrosyl-DNA phosphodiesterase 1 (TDP1): qHTS in cells in absence of CPT; DT40 Tdp1-/- hTDP1 cells, no CPT, ATP luminescence, 48 h; Potency, µM (series often up to 46.2 µM), inactives show at the highest dose activity change, negative = growth inhibition, hits mostly inhibitors; hit rate 15% among 420,000; AID 686978, 2013; note: potency is the fitted concentration of half-maximal effect; % is set by controls: 0 for no effect and ±100 for the full control effect; nearly all actives have a fitted effect of over 55% in size
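Chicken DT40 Tdp1-/- cells complemented with human TDP1, screened without camptothecin (DMSO vehicle only), 400 cells/well. Compounds pin-transferred, cells incubated at 37 °C for at least 48 hr. Growth read as ATP-dependent luminescence (CellTiter-Glo, 30 min at RT).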
* hit, by the source's call; i = inactive; u = inconclusive; x = not tested or not shown. Unless noted, calls come from the whole dose curve; as a rule, active = well fitted inhibition curve with a large enough effect; inconclusive = small, poorly fitted or top-dose-only effect; inactive = flat fitted curve, though single readings scatter.

SMILES | DRD3 antagonist | DT40 TDP1 CPT | IL1B secr inh | ClpP mod | D3 ag | TDP1 cell noCPT
Cc1cccc(C(=O)OCC(=O)Nc2ccccc2C(=O)NC2CC2)c1 | -1 | -26% | 12 | -13% | 5 | 7%
Cc1ccc(C2CC2c2n[nH]c(=S)n2-c2cccc(C)c2)cc1 (stereo not drawn) | -13 | u | 38 | x | -7 | 16µM*
Cc1cc(F)ccc1NC(=O)c1csc2c1CCC(C)C2 (stereo not drawn) | x | u | x | 1% | -10 | -4%
COc1ccc(C(=O)COC(=O)C(Cc2c[nH]c3ccccc23)NC(=O)c2ccc(C(C)(C)C)cc2)cc1 (stereo not drawn) | x | 18µM* | x | -1% | -10 | 13µM*
Cc1nn(Cc2ccc(Cl)c(Cl)c2)c(C)c1NC(=O)c1cc(CC(C)C)on1 | -7 | 18µM* | -2 | 0% | 2 | 23µM*
CCOC(=O)C1CCCN(S(=O)(=O)c2ccc(NC(C)=O)cc2)C1 (stereo not drawn) | 18 | -35% | -11 | 0% | 0 | -50%
O=C(Nc1ccc2nn(-c3ccc(F)cc3)nc2c1)c1cccc2c(Cl)cccc12 | x | 10µM* | x | u | 3 | 21µM*
C/C(CC(=O)Nc1ccc([N+](=O)[O-])cc1)=N/NC(=O)C1CC12CCC2 (stereo not drawn) | -26 | 16% | -14 | x | -16 | 11%
CC(=O)Nc1ccc(S(=O)(=O)N2CCN(c3ncccn3)CC2)cc1 | -7 | -26% | 9 | -12% | 4 | -28%
Cc1ccc(OC(C)C(=O)Nc2ccncc2)cc1 (stereo not drawn) | -1 | u | 0 | 2% | 4 | 13µM*
COc1ccc(CC(=O)NNC(=O)c2c(-c3ccccc3Cl)noc2C)cc1OC | 14 | 11% | 14 | 0% | 12 | -4%
Cc1ccc(NC(=O)CSCc2cc(=O)c3ccccc3[nH]2)c(C)c1 | x | u | x | -1% | 23 | u
Cc1nc2ccccc2c(=O)n1/N=C/c1ccccc1O | 4 | -2% | 98 | -2% | 2 | 0%
CCCCn1c(N)c(N(CCC(C)C)C(=O)COC(=O)/C=C/c2ccc(F)cc2)c(=O)[nH]c1=O | -13 | u | -14 | -3% | -1 | u
CCC1Sc2ccc(S(=O)(=O)N3CCN(c4ccccc4)CC3)cc2NC1=O (stereo not drawn) | 9 | 15µM* | 23 | -3% | 2 | u
Cn1cncc1C#Cc1ccc(N2C(c3ccsc3)=Cc3ccc(F)cc3C2c2c[nH]c3ccccc23)cc1 (stereo not drawn) | 38 | u | 4 | 64% | 6 | u
COc1ccc(-c2cccc(N3CCN(c4ccccn4)CC3)n2)cc1OC | 17 | 16µM* | 29 | 5% | 9 | 18µM*
Cn1nc([N+](=O)[O-])c(C(C#N)c2ccccn2)c(Cl)c1=O (stereo not drawn) | u | 5.2µM* | -102* | -2% | -3 | 3.7µM*
CCOC(OCC)c1nc(N)[nH]c(=O)c1CCCCc1ccccc1 | 2 | 23µM* | 36 | x | 6 | 16µM*
O=C(Cc1cccs1)N(Cc1cccs1)C1(C(=O)NC2CCCC2)CCCCC1 | 20 | 8.2µM* | -24 | -1% | -3 | 6.5µM*
Cc1c(C(=O)Nc2ccc(F)cc2F)oc2c1-c1nn(Cc3c(F)cccc3Cl)cc1CC2 | x | u | x | -16% | 1 | u
Cc1cc(C2C(=O)NC(=O)C2=O)c(C)cc1Br (stereo not drawn) | -25 | -11% | -5 | x | -14 | -9%
Cc1ccccc1OCC(=O)N/N=C/c1cccc2cccnc12 | 1 | u | i | -3% | 0 | 21µM*
Cc1nc(N2CCC(C(N)=O)CC2)c2c(-c3cccs3)csc2n1 | 1 | u | 23 | x | 3 | 21µM*
COc1ccc(OCC(O)CNC(=O)Nc2ccc(C(C)(C)C)cc2)cc1 (stereo not drawn) | 0 | -10% | 4 | -3% | -6 | -28%
O=C(C[n+]1cccc2cccc(O)c21)c1ccc(F)cc1 | x | 7.1µM* | x | -4% | x | u
CCOC(=O)[C@]12CCCC=C1N(CCc1ccc(OC)c(OC)c1)C(=O)[C@H](CC(=O)NCCc1ccccc1OC)C2 | -25 | 13µM* | -3 | 1% | -11 | 16µM*

High-throughput results from PubChem BioAssay.
